PubChem BioAssay
The source made the active and inactive calls.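 How the source made its calls, unless noted: active means a full or partial loss of lipid-probe fluorescence in the fish gall bladder, intestine or both, judged by eye; inactive means no fluorescence loss, or compound toxic to the fish.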

Key:
[1] = inhibitors of TNFa-induced NFkB p65 translocation, primary screen, imaging, HUVEC, MLSMR starter and 10KST1 sets (AID 438;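 active means inhibition above 20% together with a positive visual image hit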;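 further: compound added about 3h40 before a 20 min TNFalpha stimulation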;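 on inhibition: signal is the nuclear over cytoplasmic p65 intensity ratio per well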); conditions: HUVEC TNFa-induced p65 nuclear translocation; cell count: measured here: nuclei count (cytotoxicity indicator), at 2.08 µM; inhibition: at 2 µM, stronger effect = higher value, 0% TNFa-plus-vehicle, 100% no-TNFa wells
[2] = reduction of polyQ htt aggregates in cells – imaging, exon1htt(103Q)mCFP cells, high-content imaging, primary screen (AID 483;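 active means visual image review flags a hit and inhibition of aggregation exceeds 20%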;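 further: compound exposure lasted 3 days before fixation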;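 on nuclei count: percent of the per-plate median nuclei count of sample wells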); conditions: exon1htt(103Q)mCFP cell line, aggregate imaging, at 2 µM; inhibition of aggregation: stronger effect = higher value; nuclei count: measured here: cell count, toxicity
[3] = endothelial E-selectin expression blockers – imaging, HUVEC, immunofluorescence, MLSMR starter and 10KST1 sets, primary screen (AID 487;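 active means visually confirmed hit in the image check and inhibition above 20%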;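 on inhibition: signal is fraction of cell area covered by stained E-selectin grains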;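 on nuclei count: 100% = median nuclei count of all wells on the same plate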); conditions: HUVEC TNFalpha-induced E-selectin immunofluorescence imaging, at 2 µM; inhibition: stronger effect = higher value; nuclei count: measured here: cell number, toxicity
[4] = Primary imaging screen for DUSP6 inhibitors that restore phospho-Erk in transfected HeLa cells, chemical complementation (AID 609;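 active means compounds giving at least 50% inhibition in the cell-based MKP-3 phosphatase rescue imaging test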;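 on inhibition: phospho-Erk level distribution per well compared with pooled transfected vehicle control wells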); conditions: HeLa MKP-3 transfected, phospho-Erk imaging KS statistic, at 10 µM, cells stimulated with TPA for 15 min
[5] = target: Dual specificity protein phosphatase 6 (Homo sapiens) (UniProt Q16828); experiment: as above; conditions: HeLa MKP-3 transfected, phospho-Erk imaging KS statistic; at 10 µM; stronger effect = higher value; cells stimulated with TPA for 15 min
[6] = target: Voltage-gated potassium channel subunit beta-2 (Rattus norvegicus) (UniProt P62483); experiment: inhibitors of rat Kvbeta2 reductase activity – biochemical, NADPH fluorescence, primary screen (AID 622;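 active means fluorescence slope higher than the sample average by over 3 SD, cut at about -0.22 in these data, passing the limit was not always enough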;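 further: slope of raw intensity against log time taken from 70 to 1610 s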); conditions: recombinant KvBeta, 4-cyanobenzaldehyde reduction, at 10 µM, stronger effect = higher value
[7] = target: Voltage-gated potassium channel subunit beta-2 (Rattus norvegicus) (UniProt P62483); experiment: enhancers of rat Kvbeta2 NADPH turnover – biochemical, NADPH fluorescence, primary screen (AID 623;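 active means NADPH fluorescence slope more negative than the mean of all samples by about 3 SD, 99.7% confidence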;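 further: fluorescence intensity change per second fitted from 20 to 320 s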); conditions: Recombinant KvBeta, NADPH fluorescence decrease slope, 10 min; at 10 µM; stronger effect = lower value
[8] = target: Alpha-2C adrenergic receptor (Homo sapiens) (UniProt P18825); experiment: compounds altering alpha2C-coupled GIRK flux – cell-based, HEK293 alpha2C/GIRK1/2, thallium flux, primary screen (AID 624;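 active means fluorescence slope after compound addition differing from the mean of all screened samples at 99.7% confidence, in either direction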;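 further: slope of fluorescence ratio to pre-addition baseline per second over 15 to 24 s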); conditions: thallium flux BTC fluorescence, at 10 µM, actives lie on both sides
[9] = target: Muscarinic acetylcholine receptor M4 (Homo sapiens) (UniProt P08173); experiment: M4-linked GIRK flux change, two-sided – cell-based, HEK293 M4/GIRK, thallium flux, BTC-AM, M4 allosteric agonist project, primary screen (AID 625;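 active means fluorescence slope after compound addition differing from the mean of all tested samples at 99.7% confidence, mostly higher but some lower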;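 further: thallium influx through GIRK channels coupled to M4 in HEK293 cells with BTC-AM dye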); conditions: at 10 µM, actives lie on both sides
[10] = inhibitors of larval lipid processing in zebrafish, primary screen, whole organism, PED6 fluorescence, gall bladder and intestine (AID 686); conditions: Zebrafish larvae PED6 lipid processing, fluorescence scoring; screened at 20 µM (by protocol);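 further: larvae 5 to 7 days old with five fish per well; signal comes from phospholipase A2 cleavage of quenched PED6 carried via bile; overnight exposure to compound and PED6 before scoring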
[11] = loss of swimming-algae plug formation – whole organism, Chlamydomonas reinhardtii, WT vs cilia-less mutant, absorbance, 96-well, primary screen (AID 463189;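 active means inhibition at or above 50% relative to wild type and mutant plate controls; inactive means inhibition below 50%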;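 further: 0% = wild type cc124 cells in DMSO and 100% = ciliumless bld1 mutant cells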); conditions: Chlamydomonas reinhardtii gravitaxis, OD600 absorbance, 2 days; at 10 µM; stronger effect = higher value
[12] = blockers of RIG-like receptor reporter activation – cell-based, Sendai virus stimulus, luciferase, 10K MLSCN set, TLR/RLR signaling modifier project, primary screen (AID 602276;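 active means inhibition at or above 50% at 10 µM; inactive means inhibition below 50%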;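 further: firefly luciferase from ISG56 promoter only with Renilla not read in this screen; 0% = Sendai virus plus DMSO and 100% = medium plus DMSO without virus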); conditions: HEK293 RL24 IRF3 luciferase reporter, at 10 µM, stronger effect = higher value
[13] = TLR3 IRF3 reporter activation blockers – cell-based, poly I:C stimulus, luciferase, 10K MLSCN set, primary screen (AID 602277;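 active means inhibition of the reporter signal at or above 50%; inactive means inhibition below 50%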); conditions: HEK293-TLR3 RL24 IRF3 luciferase reporter, at 10 µM, stronger effect = higher value
[14] = measured here: cell density z-score
[15] = measured here: nuclear c-Myc green intensity z-score
[16] = measured here: nuclear pErk red intensity z-score, stronger effect = higher value

Chain of Dual specificity protein phosphatase 6 (Homo sapiens) (Q16828 whole entry, looked up): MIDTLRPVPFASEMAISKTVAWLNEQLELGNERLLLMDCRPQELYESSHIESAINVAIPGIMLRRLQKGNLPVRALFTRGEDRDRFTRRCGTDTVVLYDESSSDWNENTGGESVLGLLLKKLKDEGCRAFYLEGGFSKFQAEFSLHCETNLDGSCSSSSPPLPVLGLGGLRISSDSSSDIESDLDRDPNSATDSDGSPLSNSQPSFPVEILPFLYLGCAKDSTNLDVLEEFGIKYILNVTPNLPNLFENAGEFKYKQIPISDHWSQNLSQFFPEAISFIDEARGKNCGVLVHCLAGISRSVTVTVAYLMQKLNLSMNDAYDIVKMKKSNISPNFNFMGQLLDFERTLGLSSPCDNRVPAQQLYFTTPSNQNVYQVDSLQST
Chain of Muscarinic acetylcholine receptor M4 (Homo sapiens) (P08173 whole entry, looked up): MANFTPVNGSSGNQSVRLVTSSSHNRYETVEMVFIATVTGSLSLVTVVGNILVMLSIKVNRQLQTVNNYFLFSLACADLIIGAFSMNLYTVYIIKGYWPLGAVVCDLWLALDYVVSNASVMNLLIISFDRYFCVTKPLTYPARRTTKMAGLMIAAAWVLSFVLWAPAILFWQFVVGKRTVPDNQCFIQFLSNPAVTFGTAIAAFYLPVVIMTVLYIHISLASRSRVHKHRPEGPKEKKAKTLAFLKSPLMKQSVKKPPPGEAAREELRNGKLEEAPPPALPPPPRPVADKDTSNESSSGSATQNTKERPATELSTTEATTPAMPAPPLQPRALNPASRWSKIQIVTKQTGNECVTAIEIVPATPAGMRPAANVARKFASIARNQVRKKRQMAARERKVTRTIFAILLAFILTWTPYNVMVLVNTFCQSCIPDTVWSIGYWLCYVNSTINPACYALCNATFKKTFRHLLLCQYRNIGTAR
Chain of Alpha-2C adrenergic receptor (Homo sapiens) (P18825 whole entry, looked up): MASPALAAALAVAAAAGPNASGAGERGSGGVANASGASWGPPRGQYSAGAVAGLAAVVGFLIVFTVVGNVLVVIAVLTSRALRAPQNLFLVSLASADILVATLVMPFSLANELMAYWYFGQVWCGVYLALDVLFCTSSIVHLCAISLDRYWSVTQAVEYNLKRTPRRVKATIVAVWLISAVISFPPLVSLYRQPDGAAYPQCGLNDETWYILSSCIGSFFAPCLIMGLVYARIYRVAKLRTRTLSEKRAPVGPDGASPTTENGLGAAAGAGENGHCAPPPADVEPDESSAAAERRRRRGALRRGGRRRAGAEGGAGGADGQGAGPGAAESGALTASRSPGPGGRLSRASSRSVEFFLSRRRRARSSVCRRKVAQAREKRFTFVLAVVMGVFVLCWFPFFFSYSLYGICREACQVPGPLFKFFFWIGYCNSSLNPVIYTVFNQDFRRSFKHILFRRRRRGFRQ
Chain of Voltage-gated potassium channel subunit beta-2 (Rattus norvegicus) (P62483 whole entry, looked up): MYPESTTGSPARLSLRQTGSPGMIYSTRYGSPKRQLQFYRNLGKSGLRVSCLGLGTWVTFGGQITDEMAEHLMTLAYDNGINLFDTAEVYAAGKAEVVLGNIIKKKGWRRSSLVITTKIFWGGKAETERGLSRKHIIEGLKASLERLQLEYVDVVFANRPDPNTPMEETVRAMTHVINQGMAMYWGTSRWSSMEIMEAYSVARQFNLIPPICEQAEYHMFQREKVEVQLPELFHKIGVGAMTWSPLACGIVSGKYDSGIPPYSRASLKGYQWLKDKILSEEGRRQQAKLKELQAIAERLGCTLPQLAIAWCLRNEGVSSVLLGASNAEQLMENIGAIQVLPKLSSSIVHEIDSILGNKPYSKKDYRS

SMILES | cell count [1] | inhibition [1] | inhibition of aggregation [2] | nuclei count [2] [%] | inhibition [3] | nuclei count [3] [%] | z-score [4, 14] | z-score [4, 15] | z-score [4, 16] | inhibition [5] | fluorescence slope [6] | NADPH fluorescence slope [7] | slope [8] | fluorescence slope [9] | outcome [10] | inhibition [11] | inhibition [12] | inhibition [13]
O=C1C2CC=C(Cl)CC2C(=O)N1CNc1ccccn1 (stereo not given) | 549 | -1.9% (inactive) | 21.8% (inactive) | 86.4 | -24.7% (inactive) | 118 | -0.409 | 1.18 | -0.807 | 1.98% (inactive) | -0.446 (inactive) | -1.4e-05 (inactive) | 0.00475 (inactive) | 0.00609 (inactive) | inactive | -11.9% (inactive) | 11.3% (inactive) | 18.2% (inactive)
COc1ccc(N2CCN(c3nc4c(c(=O)[nH]c(=O)n4C)n3CCCc3ccccc3)CC2)cc1 | 636 | 6.6% (inactive) | 2.8% (inactive) | 100 | -69.3% (inactive) | 112 | 0.546 | -1.43 | 0.632 | 14.7% (inactive) | -0.429 (inactive) | -3.7e-05 (inactive) | 0.0083 (inactive) | 0.0059 (inactive) | inactive | 1.13% (inactive) | 12.8% (inactive) | 18.8% (inactive)
COc1ccccc1C1(CC(=O)N2CCOCC2)CCOC(C(C)C)C1 (stereo not given) | 506 | -6.5% (inactive) | -10.9% (inactive) | 102 | 3.2% (inactive) | 131 | 0.755 | 0.316 | 1.01 | 5.95% (inactive) | -0.414 (inactive) | -4.7e-05 (inactive) | 0.00593 (inactive) | 0.00519 (inactive) | inactive | 12.8% (inactive) | -1.02% (inactive) | -0.559% (inactive)
Cc1nnc(NCc2n[nH]c(=O)c3ccccc23)c2ccccc12 | 459 | -4.7% (inactive) | -19.6% (inactive) | 51.5 | -23.8% (inactive) | 118 | -2.3 | 1.26 | 1.58 | 7.21% (inactive) | -0.502 (inactive) | -0.000115 (inactive) | 0.00499 (inactive) | 0.0052 (inactive) | inactive | -15.8% (inactive) | 4.22% (inactive) | -7.48% (inactive)
CCN1CCc2c(C#N)c(N3CCOCC3)nc(NCc3ccccc3)c2C1 | 507 | 9.3% (inactive) | 4.7% (inactive) | 80.7 | -218% (inactive) | 110 | 0.377 | -1.7 | 2.2 | -11.5% (inactive) | -0.484 (inactive) | -3.1e-05 (inactive) | 0.00496 (inactive) | 0.00486 (inactive) | inactive | 27.4% (inactive) | 10.8% (inactive) | 10.8% (inactive)
COc1cc2[nH]c3c(=O)n(CCN(C(C)C)C(C)C)cnc3c2cc1OC | 531 | -5.6% (inactive) | -4% (inactive) | 102 | -26.1% (inactive) | 150 | 0.411 | -1.49 | 0.261 | 3.97% (inactive) | -0.317 (inactive) | -1.9e-05 (inactive) | 0.00406 (inactive) | 0.00609 (inactive) | inactive | 5.81% (inactive) | 10.1% (inactive) | 33.2% (inactive)
COc1ccc(/C(O)=C2/C(=O)C(=O)N(CCN(C)C)C2c2ccccn2)cc1OC (stereo not given) | 485 | -2% (inactive) | -10.2% (inactive) | 100 | -108% (inactive) | 103 | -0.696 | -0.268 | -0.24 | 2.71% (inactive) | -0.47 (inactive) | -8.1e-05 (inactive) | 0.00777 (inactive) | 0.00535 (inactive) | inactive | -0.28% (inactive) | -0.634% (inactive) | 5.99% (inactive)
Cn1c(=O)c2c(nc(Oc3ccc4c(c3)OCO4)n2Cc2ccc(F)cc2)n(C)c1=O | 691 | -7.2% (inactive) | 4.8% (inactive) | 108 | -27.6% (inactive) | 90.8 | -1.8 | -0.122 | -1.44 | 1.9e-07% (inactive) | -0.503 (inactive) | -2e-05 (inactive) | 0.00727 (inactive) | 0.00586 (inactive) | inactive | -14.6% (inactive) | 20.6% (inactive) | 26.7% (inactive)
CC(=N\O)/C(CN(C)C)=N/O | 593 | -2.4% (inactive) | -2.9% (inactive) | 86.5 | -11.6% (inactive) | 131 | 0.774 | -0.0101 | -0.876 | -0.233% (inactive) | -0.49 (inactive) | -6.9e-05 (inactive) | 0.0061 (inactive) | 0.00548 (inactive) | inactive | -6.2% (inactive) | -13.1% (inactive) | 1.97% (inactive)
Cc1cc(C)n(CC2CC(=O)N(c3ccc(Cl)c(Cl)c3)C2=O)n1 (stereo not given) | 566 | -4.3% (inactive) | -16.2% (inactive) | 104 | -50.6% (inactive) | 139 | 0.432 | -0.507 | 0.03 | 12.8% (inactive) | -0.489 (inactive) | -5.7e-05 (inactive) | 0.0052 (inactive) | 0.00497 (inactive) | inactive | -1.93% (inactive) | -1.21% (inactive) | 6.73% (inactive)
